Inhibition data for 29 molecules are collected here from PubChem BioAssay AID565 (University of Pittsburgh Molecular Library Screening Center, 2006).

The structures appear in SMILES notation. In all, about 65,000 compounds went through this assay and about 1,200 (1.8%) were called active. This is one part of a sample in which actives are shown more often than they occur. A number with no mark means an inactive call. Rule as the data show it: active = inhibition above about 50%; inactive = the rest.

The target of the assay is Gag-Pol polyprotein (Human immunodeficiency virus type 1 group M subtype B (isolate HXB2)) (UniProt P04585). The experiment in a line: blockers of HIV-1 RNase H RNA/DNA cleavage – biochemical, fluorescence, primary screen (AID 565). Particulars: RT-RNase H RNA/DNA duplex cleavage, at 10 µM, hits give high values.
For `c1cnn(-c2cc(N3CCOCC3)ncn2)c1`, the inhibition is -2.75%.

As for `CCOC(=O)C(C(=O)OCC)C(C#N)c1ccccc1` (centres undefined), the inhibition is -13.1%.

Consider `Cc1ccc2nc(NC3=NCN(CCc4ccccc4)CN3)nc(C)c2c1`, for which the inhibition was 11.4%.

For `CC(=O)CCS(=O)(=O)c1ccc(C)c(C)c1`, the inhibition is -10.6%.

Regarding `COC(=O)c1cccc(NC(=O)CSc2nc(C)cc(=O)[nH]2)c1`, the inhibition is -4.06%.

`COc1ccc(NC(=O)CN2CCN(S(=O)(=O)c3ccc(F)cc3)CC2)cc1Cl`: the inhibition is -9.57%.

Consider `CCCNS(=O)(=O)c1ccc2c(c1)CCCN2C(C)=O`, for which the inhibition is -15.5%.

Consider `C#CCN1C(=O)C(O)(CC(=O)c2cc(OC)ccc2OC)c2ccccc21` (centres undefined), for which the inhibition is -25.6%.

`Brc1ccc(Nc2c3c(nc4ncnn24)CCC3)cc1`: the inhibition is -1.42%.

Consider `CCC(C)(C)NC(=O)C(c1cccn1C)N(Cc1ccc(C)cc1)C(=O)Cn1nnc2ccccc21` (centres undefined), for which the inhibition was 50.2% (active).

For the molecule `CCOC(=O)CSc1nc2sc3c(c2c(=O)[nH]1)CC(C)(C)OC3`, the inhibition is -2.48%.

`Cc1ccc(-n2c(N)c(C(=O)N3CCOCC3)sc2=S)c(C)c1`: the inhibition was 79.7% (active).

Regarding `COc1ccc(OC)c(NC(=O)Cn2c(=O)oc3ccccc32)c1`, the inhibition is -1.94%.

As to `Cc1ccc(S(=O)(=O)Cn2nnnc2CN2CCN(Cc3ccc4c(c3)OCO4)CC2)cc1`, the inhibition was 1.61%.

On to `N#CCSc1nc2ccccc2c(=O)n1-c1ccccc1`, for which the inhibition was -15%.

In the case of `CCS(=O)(=O)N1CCCC(C(=O)NCc2ccc(C)cc2)C1` (centres undefined), the inhibition is -25.4%.

Regarding `O=C(Nc1nc(-c2ccncc2)cs1)C1COc2ccccc2O1` (centres undefined), the inhibition is 83.8% (active).

As to `COc1ccc(N(Cc2cc3cc(OC)ccc3[nH]c2=O)S(C)(=O)=O)cc1`, the inhibition was -0.75%.

For the molecule `CCc1c(C)[nH]c(=S)c(C#N)c1C`, the inhibition was 84.3% (active).

With `CN(C)c1cc(N)c2ccccc2n1` (tested in a mixture with another compound), the inhibition was -10%.

Consider `COc1ccc(Cl)cc1NC(=O)c1oc(C)nc1C`, for which the inhibition is 12.9%.

Turning to `O=c1c2ccccc2nnn1CSc1nc2sc3c(c2c(=O)n1CC1CCCO1)CCC3` (centres undefined), the inhibition was -3.16%.

Take `CCC(=O)NC(=Nc1nc2ccccc2s1)NC(=O)CC`: the inhibition was -21.2%.

Turning to `COc1ccc(CCNC(=O)c2cc3sccc3n2C)cc1OC`, the inhibition is -5.6%.

`COc1ccc(-c2nn3c(-c4ccccc4)nnc3s2)cc1OC`: the inhibition was -38.4%.

For the molecule `O=C(c1ccccc1-c1ccccc1)N1CCOCC1`, the inhibition was 4.44%.

On to `CCc1nnc(NC(=O)CSc2nnc(-c3ccncc3)n2Cc2ccccc2)s1`, for which the inhibition was -7.97%.

Take `O=C(CSC1=Nc2ccccc2C2=NC(c3ccccc3)C(=O)N12)NCC1CCCO1` (centres undefined): the inhibition was 2.21%.

`Cn1c(CC(=O)Nc2ccccc2)nnc1SCC(=O)c1ccccc1`: the inhibition was 50.1% (active).

By inhibition is commonly meant the drop in the measured response relative to a control, in per cent.
